Data taken from PubChem BioAssay AID1159580 (chemical genetic matrix, 2015).
About 2,000 (36%) of roughly 5,500 compounds were called active. Inconclusive results (about 18%) are left out. Cut-off read from the data, not from the text of the source: active = normalized growth mostly below about 0.91 (no sharp cut-off); inconclusive = no clear call, values can overlap the other calls; inactive = mostly above about 0.92. Some of the results follow.

Assay: chemical genetic growth profiling, strain panel (AID 1159580);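 note: tested at 20 µM; growth read once vehicle control cultures reached saturation at 30 °C; 1 = growth at the plate median or of vehicle wells; lower values mean less growth of the strain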
Settings: growth OD
[1] = S. cerevisiae deletion strains, locus YBR021W, strain FUR4, active compounds read low
[2] = S. cerevisiae deletion strains, locus YBR229C, strain ROT2, active compounds read low
[3] = S. cerevisiae deletion strains, locus YCL029C, strain bik1, active compounds read low
[4] = S. cerevisiae deletion strains, locus YDL035C, strain GPR1, active compounds read low
[5] = S. cerevisiae deletion strains, locus YDL074C, strain BRE1, active compounds read low
[6] = S. cerevisiae deletion strains, locus YDL101C, strain DUN1, active compounds read low
[7] = S. cerevisiae deletion strains, locus YDL185W, strain tfp1, active compounds read low
[8] = S. cerevisiae deletion strains, locus YDL192W, strain arf1, active compounds read low
[9] = S. cerevisiae deletion strains, locus YDR101C, strain arx1, active compounds read low
[10] = S. cerevisiae deletion strains, locus YDR150W, strain NUM1, active compounds read low
[11] = S. cerevisiae deletion strains, locus YDR162C, strain NBP2, active compounds read low
[12] = S. cerevisiae deletion strains, locus YDR318W, strain mcm21, active compounds read low
[13] = S. cerevisiae deletion strains, locus YDR388W, active compounds read low
[14] = S. cerevisiae deletion strains, locus YDR502C, strain sam2, active compounds read low
[15] = S. cerevisiae deletion strains, locus YEL061C, strain CIN8, active compounds read low
[16] = S. cerevisiae deletion strains, locus YER110C, active compounds read low
[17] = S. cerevisiae deletion strains, locus YER155C, strain BEM2, active compounds read low
[18] = S. cerevisiae deletion strains, locus YER167W, strain BCK2, active compounds read low
[19] = S. cerevisiae deletion strains, locus YGL078C, strain dbp3, active compounds read low
[20] = S. cerevisiae deletion strains, locus YGL086W, strain mad1, active compounds read low
[21] = S. cerevisiae deletion strains, locus YGL248W, strain PDE1, active compounds read low
[22] = S. cerevisiae deletion strains, locus YGR078C, strain PAC10, active compounds read low
[23] = S. cerevisiae deletion strains, locus YGR135W, strain pre9, active compounds read low
[24] = S. cerevisiae deletion strains, locus YGR252W, strain gcn5, active compounds read low
[25] = S. cerevisiae deletion strains, locus YHR030C, strain SLT2, active compounds read low
[26] = S. cerevisiae deletion strains, locus YHR079C, strain IRE1 (second series), active compounds read low
[27] = S. cerevisiae deletion strains, locus YHR094C, strain hxt1, active compounds read low
[28] = S. cerevisiae deletion strains, locus YHR129C, strain ARP1, active compounds read low
[29] = S. cerevisiae deletion strains, locus YHR200W, strain rpn10, active compounds read low
[30] = S. cerevisiae deletion strains, locus YIL066C, strain RNR3, active compounds read low
[31] = S. cerevisiae deletion strains, locus YIL073C, strain SPO22, active compounds read low
[32] = S. cerevisiae deletion strains, locus YIL125W, strain kgd1, active compounds read low
[33] = S. cerevisiae deletion strains, locus YIR030C, strain dcg1, active compounds read low
[34] = S. cerevisiae deletion strains, locus YJL095W, strain BCK1, active compounds read low
[35] = S. cerevisiae deletion strains, locus YJL134W, strain LCB3, active compounds read low
[36] = S. cerevisiae deletion strains, locus YJL168C, strain set2, active compounds read low
[37] = S. cerevisiae deletion strains, locus YJL187C, strain SWE1 (second series), active compounds read low
[38] = S. cerevisiae deletion strains, locus YJR043C, strain POL32, active compounds read low
[39] = S. cerevisiae deletion strains, locus YJR075W, strain HOC1, active compounds read low
[40] = S. cerevisiae deletion strains, locus YKL009W, strain mrt4, active compounds read low
[41] = S. cerevisiae deletion strains, locus YKL068W, active compounds read low
[42] = S. cerevisiae deletion strains, locus YKL085W, strain MDH1 (second series), active compounds read low
[43] = S. cerevisiae deletion strains, locus YKL085W, strain MDH1, active compounds read low
[44] = S. cerevisiae deletion strains, locus YKL190W, strain CNB1, active compounds read low
[45] = S. cerevisiae deletion strains, locus YKR001C, strain vps1, active compounds read low
[46] = S. cerevisiae deletion strains, locus YLR039C, strain RIC1, active compounds read low
[47] = S. cerevisiae deletion strains, locus YLR058C, strain SHM2, active compounds read low
[48] = S. cerevisiae deletion strains, locus YLR102C, strain apc9, active compounds read low
[49] = S. cerevisiae deletion strains, locus YLR262C, strain YPT6, active compounds read low
[50] = S. cerevisiae deletion strains, locus YLR268W, strain sec22, active compounds read low
[51] = S. cerevisiae deletion strains, locus YLR330W, strain CHS5, active compounds read low
[52] = S. cerevisiae deletion strains, locus YLR342W, strain FKS1 (second series), active compounds read low
[53] = S. cerevisiae deletion strains, locus YLR371W, strain rom2, active compounds read low
[54] = S. cerevisiae deletion strains, locus YLR418C, strain cdc73, active compounds read low
[55] = S. cerevisiae deletion strains, locus YML016C, strain PPZ1, active compounds read low
[56] = S. cerevisiae deletion strains, locus YML032C, strain rad52, active compounds read low
[57] = S. cerevisiae deletion strains, locus YML124C, strain tub3, active compounds read low
[58] = S. cerevisiae deletion strains, locus YMR078C, strain ctf18, active compounds read low
[59] = S. cerevisiae deletion strains, locus YMR223W, strain ubp8, active compounds read low
[60] = S. cerevisiae deletion strains, locus YMR307W, strain GAS1, active compounds read low
[61] = S. cerevisiae deletion strains, locus YNL067W, strain RPL9B, active compounds read low
[62] = S. cerevisiae deletion strains, locus YNL128W, strain TEP1, active compounds read low
[63] = S. cerevisiae deletion strains, locus YNL153C, strain GIM3, active compounds read low
[64] = S. cerevisiae deletion strains, locus YNL233W, strain BNI4, active compounds read low
[65] = S. cerevisiae deletion strains, locus YNL250W, strain rad50, active compounds read low
[66] = S. cerevisiae deletion strains, locus YNL271C, strain bni1, active compounds read low
[67] = S. cerevisiae deletion strains, locus YNL298W, strain CLA4, active compounds read low
[68] = S. cerevisiae deletion strains, locus YNL307C, strain MCK1, active compounds read low
[69] = S. cerevisiae deletion strains, locus YNR052C, strain pop2, active compounds read low
[70] = S. cerevisiae deletion strains, locus YOL012C, strain htz1
[71] = S. cerevisiae deletion strains, locus YOL147C, strain pex11, active compounds read low
[72] = S. cerevisiae deletion strains, locus YOR061W, strain CKA2, active compounds read low
[73] = S. cerevisiae deletion strains, locus YOR069W, strain VPS5, active compounds read low
[74] = S. cerevisiae deletion strains, locus YOR136W, strain idh2, active compounds read low
[75] = S. cerevisiae deletion strains, locus YOR144C, strain elg1, active compounds read low
[76] = S. cerevisiae deletion strains, locus YOR184W, strain ser1, active compounds read low
[77] = S. cerevisiae deletion strains, locus YOR316C, strain cot1, active compounds read low
[78] = S. cerevisiae deletion strains, locus YPL055C, strain LGE1, active compounds read low
[79] = S. cerevisiae deletion strains, locus YPL241C, strain CIN2, active compounds read low
[80] = S. cerevisiae deletion strains, locus YPR119W, strain clb2, active compounds read low
[81] = S. cerevisiae deletion strains, locus YPR141C, strain kar3, active compounds read low
[82] = S. cerevisiae deletion strains, locus YPR163C, strain tif3, active compounds read low
[83] = S. cerevisiae deletion strains, locus YPR167C, strain met16, active compounds read low
[84] = S. cerevisiae deletion strains, strain wtn01, active compounds read low
[85] = S. cerevisiae strains, strain wild type, active compounds read low

Measured: normalized growth

C=C(C)C1CCC(C)(O)C2CC3OC3(C)C2C1 (stereo unspecified)
inactive: S. cerevisiae deletion strains, locus YAL013W, strain DEP1, active compounds read low 1.01 | [1] 1.02 | [2] 1.01 | [3] 1.02 | [4] 1.01 | [5] 0.99 | [6] 0.999 | S. cerevisiae deletion strains, locus YDL134C, strain PPH21, active compounds read low 1 | [7] 1.01 | [8] 1.02 | [9] 1 | [10] 1.02 | [11] 0.995 | [12] 1.02 | [13] 1.01 | [14] 1.01 | [15] 1 | [16] 1.01 | [17] 0.999 | [18] 1.01 | [19] 1.01 | [20] 1.02 | [21] 1 | [22] 0.995 | [23] 1 | S. cerevisiae deletion strains, locus YGR229C, strain SMI1, active compounds read low 1.03 | [24] 1.01 | [25] 1 | [26] 1.01 | [27] 1.01 | [28] 1 | [29] 1.01 | [30] 1.01 | [31] 1.07 | [32] 1.01 | [33] 1 | [34] 0.978 | [35] 1.01 | [36] 1 | [37] 1.01 | [38] 1.03 | [39] 1.06 | [40] 1.02 | [41] 1.01 | [42] 1 | [43] 1 | [44] 1 | [45] 1.02 | [46] 0.992 | [47] 1.01 | [48] 1.01 | [49] 0.999 | [50] 1.01 | [51] 1 | [52] 1.04 | [53] 1.01 | [54] 0.992 | [55] 0.995 | [56] 1.02 | [57] 1.01 | [58] 1.01 | [59] 1.01 | S. cerevisiae deletion strains, locus YMR263W, strain SAP30, active compounds read low 1 | [60] 1.03 | [61] 1.02 | [62] 0.99 | [63] 1 | [64] 0.998 | [65] 1.02 | [66] 1.01 | [67] 1.01 | [68] 1.02 | S. cerevisiae deletion strains, locus YNL322C, strain KRE1, active compounds read low 1.01 | [69] 1.02 | S. cerevisiae deletion strains, locus YOL006C, strain TOP1, active compounds read low 0.996 | [70] 0.919 | [71] 1.01 | [72] 1 | [73] 1.01 | [74] 1.03 | [75] 1.01 | [76] 1.03 | [77] 1.01 | [78] 1 | [79] 1 | [80] 1.01 | [81] 1.01 | [82] 1.02 | [83] 1.01 | [84] 1 | [85] 1.04

CC(C)CC1NC(=O)CNC1=O (stereo unspecified)
inactive: [1] 1.03 | [2] 0.953 | [3] 0.965 | [4] 0.992 | [5] 1.04 | [6] 0.974 | [7] 0.963 | [8] 0.992 | [9] 1.01 | [10] 0.984 | [11] 0.937 | [12] 0.98 | [13] 0.989 | [14] 0.987 | [15] 0.989 | [16] 0.976 | [17] 1.01 | [18] 1 | [19] 0.978 | [20] 1.03 | [21] 0.981 | [22] 0.969 | [23] 0.966 | [24] 0.958 | [25] 1 | [26] 1.01 | [27] 0.972 | [28] 0.997 | [29] 0.971 | [30] 0.981 | [31] 0.986 | [32] 0.987 | [33] 0.995 | [34] 0.964 | [35] 0.992 | [36] 0.991 | [37] 0.969 | [38] 0.977 | [39] 0.993 | [40] 1.02 | [41] 0.985 | [42] 1.02 | [43] 1.02 | [44] 0.981 | [45] 1.01 | [46] 0.964 | [47] 0.979 | [48] 0.993 | [49] 0.938 | [50] 1.01 | [51] 1 | [52] 1.05 | [53] 0.98 | [54] 0.974 | [55] 0.99 | [56] 0.959 | [57] 0.982 | [58] 0.964 | [59] 0.988 | [60] 1.02 | [61] 0.971 | [62] 0.969 | [63] 0.951 | [64] 0.997 | [65] 0.988 | [66] 0.983 | [67] 0.973 | [68] 0.984 | [69] 0.981 | [70] 0.849 | [71] 0.99 | [72] 0.968 | [73] 0.996 | [74] 1.01 | [75] 0.978 | [76] 0.974 | [77] 0.976 | [78] 1.01 | [79] 0.992 | [80] 0.985 | [81] 0.984 | [82] 0.974 | [83] 1 | [84] 1.02 | [85] 0.985
